In PubChem BioAssay AID1159554 (Broad Institute, 2015):
Several values for one entry are separate records, joined by “and”; a condition that tells them apart may be missing. Equal values may be shown once. Out of some 94,000 compounds screened, about 2,100 (2.2%) were called active. Rule as the data show it: active = activity change below about -80%; inconclusive = no clear call, values can overlap the other calls; inactive = above that. The entries come from a sample that favours actives as a whole.

Assay: P. falciparum Dd2 growth inhibitors, primary screen, SYBR Green fluorescence, single dose replicates (AID 1159554)
Conditions: 72 h, at 10 µM, active compounds read low

| Compound | activity change |
| --- | --- |
| C[C@@H]1CCCCO[C@@H](CN(C)S(C)(=O)=O)[C@H](C)CN([C@@H](C)CO)C(=O)c2cc(NC(=O)Nc3ccc4c(c3)OCO4)ccc2O1 | 33.8% (inactive) |
| Cn1cnc(S(=O)(=O)N2C[C@@H](O)COC[C@@H]3O[C@H](CC(=O)NC4CCC4)CC[C@H]32)c1 | 8.29% (inactive) |
| CCCC(=O)Nc1ccc2c(c1)OC[C@@H](C)N(Cc1ccccc1F)C[C@@H](C)[C@H](OC)CN(C)C2=O | -88.8% (active) |
| CO[C@@H]1CN(C)C(=O)c2cc(NC(=O)C3CCOCC3)ccc2OC[C@H](C)N(Cc2cccnc2)C[C@@H]1C | 14.9% (inactive) |
| COc1cccc(CNC(=O)[C@@H]2[C@@H](CO)[C@@H]3Cn4c(ccc(-c5cccnc5)c4=O)[C@@H]3N2C)c1 | 8.71% (inactive) |
| COc1ccc2c3c([nH]c2c1)[C@@H](CO)N(C(=O)c1ccccc1)CC31CCN(Cc2cccnc2)CC1 | -47.6% (inactive) |
| O=C(Nc1ccc(F)cc1)N1CCCCN2[C@H](CO)[C@H](c3ccc(C#Cc4ccccc4)cc3)[C@H]2C1 | -83.4% (active) |
| C[C@H](CO)N1C[C@H](C)[C@H](CN(C)C(=O)C2CCCCC2)Oc2ncc(C#CC3CC3)cc2C1=O | -16.5% (inactive) |
| C[C@H](CO)N1C[C@H](C)[C@@H](CN(C)CC2CC2)Oc2ccc(NC(=O)Nc3ccccc3)cc2CC1=O | -83.5% (active) |
| COc1ccc2c3c([nH]c2c1)[C@H](CO)N(Cc1ccccc1OC)CC31CCN(S(=O)(=O)c2ccccc2)CC1 | -79.1% (inactive) |
| CCC(=O)N1[C@@H](CO)[C@@H](c2ccccc2)C12CN(C(=O)c1cnccn1)C2 | -2.84% (inactive) |
| C[C@@H]1CN([C@@H](C)CO)S(=O)(=O)c2ccc(C#Cc3ccc(F)cc3)cc2O[C@H]1CN(C)S(C)(=O)=O | -67.9% (inactive) |
| COc1ccc2c3c([nH]c2c1)[C@H](CO)N(Cc1nccs1)CC31CCN(Cc2ccncc2)CC1 | -85.5% (active) |
| CCC(=O)N1C[C@H](C)[C@H](OC)CN(C)C(=O)c2ccc(NC(=O)Nc3cccc(F)c3)cc2OC[C@@H]1C | -41.8% (inactive) |
| Cc1ccccc1S(=O)(=O)N1CC(=O)N2[C@H](CO)[C@@H](c3ccc(C#Cc4ccccc4)cc3)[C@H]2C1 | -22.9% (inactive) |
| COc1ccc2c3c(n(C)c2c1)[C@H](CO)N(Cc1cccnc1)CC31CCN(Cc2cccnc2)CC1 | -77.6% (inactive) |
| COc1ccc(-c2ccc([C@@H]3[C@@H](C#N)N(C(=O)C4CCCCC4)[C@H]3CO)cc2)cc1 | -30.1% (inactive) |
| COc1ccc(NC(=O)Nc2cccc3c2O[C@H](CN(C)C(=O)Nc2ccc(F)cc2)[C@@H](C)CN([C@@H](C)CO)C3=O)cc1 | -19.9% (inactive) |
| C[C@H]1CCCCO[C@@H](CN(C)C(=O)C2CCCCC2)[C@@H](C)CN([C@@H](C)CO)C(=O)c2cc(NS(=O)(=O)c3cccs3)ccc2O1 | -83.8% (active) |
| COc1ccc2c3c(n(C)c2c1)[C@@H](CO)N(C(=O)Nc1cccc(F)c1)CC31CCN(Cc2nccs2)CC1 | -73.5% (inactive) |
| COc1ccc2c3c([nH]c2c1)[C@H](CO)N(Cc1nccs1)CC31CCN(C(=O)C2CCC2)CC1 | -50% (inactive) |
| COc1ccc(-c2ccccc2[C@H]2[C@@H](CO)N(C(=O)C3CCC3)[C@H]2C#N)cc1 | 17.9% (inactive) |
| CN(C)CC(=O)Nc1ccc2c(c1)[C@@H]1C[C@H](CC(=O)NCc3ccc(-c4ccccc4)cc3)O[C@@H](CO)[C@@H]1O2 | -1.93% (inactive) |
| C[C@@H]1CN([C@@H](C)CO)C(=O)c2cccc(NC(=O)CCCCCC(=O)Nc3ccccc3N)c2O[C@H]1CN(C)C(=O)Nc1ccccc1 | -53.7% (inactive) |
| Cc1ccc(S(=O)(=O)Nc2ccc3c(c2)C(=O)N([C@H](C)CO)C[C@@H](C)[C@@H](CN(C)C)OCCCC[C@@H](C)O3)cc1 | -28.5% (inactive) |
| C[C@H]1CN([C@@H](C)CO)S(=O)(=O)c2ccc(-c3cccc(C#N)c3)cc2O[C@H]1CN(C)CC1CC1 | -83.2% (active) |

| Compound | activity change |
| --- | --- |
| O=C(Nc1cccc(Cl)c1)N[C@@H]1CC[C@@H](CCNC(=O)C2CCOCC2)O[C@@H]1CO | -0.665% (inactive) |
| C[C@H]1CN([C@@H](C)CO)C(=O)Cc2cc(NS(=O)(=O)c3ccccc3)ccc2O[C@H]1CN(C)Cc1ccc(C(=O)Nc2ccccc2N)cc1 | -77.2% (inactive) |
| COc1ccc(NC(=O)Nc2ccc3c(c2)C(=O)N([C@@H](C)CO)C[C@H](C)[C@@H](CN(C)C(=O)Nc2cccc4ccccc24)OCCCC[C@@H](C)O3)cc1 | -66% (inactive) |
| N#Cc1cccc(-c2ccc(C3[C@H]4CNC[C@@H]3N4S(=O)(=O)c3ccc(-c4ccccc4)cc3)cc2)c1 (stereo partly specified) | 14.1% (inactive) and -40.8% (inactive) |
| CC(C)(C)[S@@](=O)N1Cc2cc(C(=O)N3CCCCC3)nc(-c3cccc(-c4cccc(C#N)c4)c3)c2[C@H]1CCO | -13.7% (inactive) |
| C/C=C/c1ccccc1[C@H]1[C@@H](C#N)N(c2nc(CC)cs2)[C@@H]1CO | -82.9% (active) |
| C[C@H]1CN([C@@H](C)CO)S(=O)(=O)c2ccc(C#CCN(C)C)cc2O[C@H]1CN(C)C(=O)c1ccccc1F | -28.9% (inactive) |
| CC(C)C(=O)Nc1ccc2c(c1)C(=O)N(C)[C@H]1CC[C@H](CC(=O)NCc3ccc(F)cc3)O[C@H]1CO2 | -8.71% (inactive) |
| Cc1ccc(S(=O)(=O)Nc2ccc3c(c2)CC(=O)N([C@@H](C)CO)C[C@H](C)[C@H](CN(C)Cc2ccc(C(=O)Nc4ccccc4N)cc2)O3)cc1 | -86.6% (active) |
| CCNC(=O)C[C@@H]1CC[C@H]2[C@@H](COc3ccc(NC(=O)Cc4cccs4)cc3C(=O)N2C)O1 | 3.93% (inactive) |
| COc1ccccc1C#Cc1ccc([C@@H]2[C@H](CO)N3CCCCN(C(=O)C4CCCC4)C[C@@H]23)cc1 | -47.8% (inactive) |
| COc1cccc(C#Cc2ccc3c(c2)[C@H]2[C@H](CCN2C(=O)CC2CC2)[C@H](CO)N3)c1 | -67.1% (inactive) |
| COc1ccc2c3c([nH]c2c1)[C@@H](CO)N(C(=O)NC(C)C)CC31CCN(C(=O)c2ccccn2)CC1 | -13% (inactive) |
| C[C@@H]1CCCCO[C@H](CN(C)C(=O)NC2CCCCC2)[C@H](C)CN([C@@H](C)CO)C(=O)c2cc(NC(=O)Nc3ccc(F)cc3)ccc2O1 | -11.4% (inactive) |
| COCC(=O)Nc1ccc2c(c1)OC[C@H](C)N(C)C[C@H](C)[C@@H](OC)CN(C)C2=O | 26.8% (inactive) |
| O=C1CN(Cc2ccccc2)C[C@H]2[C@H](c3ccc(-c4ccccc4)cc3)[C@@H](CO)N12 | -11% (inactive) |
| CCS(=O)(=O)N1CC2(CN(Cc3cc(F)ccc3F)[C@@H](CO)c3c2c2ccc(OC)cc2n3C)C1 | -72.9% (inactive) |
| CCc1sc(N2[C@@H](C#N)[C@@H](c3ccccc3-c3ccccc3)[C@@H]2CO)nc1C | -83.4% (active) |
| CO[C@H](CN(C)C(=O)c1cnccn1)[C@@H](C)CN([C@@H](C)CO)S(=O)(=O)c1ccc(C)cc1 | 25.3% (inactive) |
| C[C@H](CO)N1C[C@H](C)[C@@H](CN(C)S(C)(=O)=O)OCCCC[C@H](C)Oc2ccc(NC(=O)Nc3cccc4ccccc34)cc2C1=O | 11.4% (inactive) |
| COc1ccc2c3c([nH]c2c1)[C@H](CO)N(Cc1ccc(F)cc1)CC31CCN(Cc2ccccn2)CC1 | -89.5% (active) |
| C[C@@H]1CN([C@@H](C)CO)C(=O)c2c(c3ccccc3n2C)-c2ccccc2CO[C@@H]1CN(C)S(=O)(=O)c1cccs1 | -57.7% (inactive) |
| C[C@H](O)C#Cc1cnc2c(c1)C(=O)N([C@H](C)CO)C[C@H](C)[C@H](CN(C)C(=O)c1ccc(F)cc1)O2 | 8.85% (inactive) |
| C[C@@H]1CN([C@@H](C)CO)C(=O)c2cccc(NC(=O)c3cnccn3)c2O[C@H]1CN(C)Cc1ccc(C(=O)O)cc1 | -5.79% (inactive) |
| CCCNC(=O)N[C@@H]1CC[C@@H](CCn2cc(C3CC3)nn2)O[C@@H]1CO | 12.3% (inactive) |
